# According to the supplement of paper PMC12067093, “Discovery and optimisation of a covalent ligand for TRIM25 and its application to targeted protein ubiquitination” (Chemical Science, 2025):
# The full data set covers some 21,000 targets. This sample favours those with the largest changes.
# Compound: CC1Cc2ccccc2N1C(=O)C1CCCN(C1)C(=O)CCl (mixture of isomers) [TRIM25 ligand 11 (diastereomer mixture)]
# Experiment: probe-labelled cysteine peptide fold change vs DMSO (competition) (log2 fold change); higher = less target engagement (more negative = stronger competition)
# Settings: 10 µM; THP-1; incubation time: 4 h
# Chain of UniProt P98170 (P98170 whole entry, looked up): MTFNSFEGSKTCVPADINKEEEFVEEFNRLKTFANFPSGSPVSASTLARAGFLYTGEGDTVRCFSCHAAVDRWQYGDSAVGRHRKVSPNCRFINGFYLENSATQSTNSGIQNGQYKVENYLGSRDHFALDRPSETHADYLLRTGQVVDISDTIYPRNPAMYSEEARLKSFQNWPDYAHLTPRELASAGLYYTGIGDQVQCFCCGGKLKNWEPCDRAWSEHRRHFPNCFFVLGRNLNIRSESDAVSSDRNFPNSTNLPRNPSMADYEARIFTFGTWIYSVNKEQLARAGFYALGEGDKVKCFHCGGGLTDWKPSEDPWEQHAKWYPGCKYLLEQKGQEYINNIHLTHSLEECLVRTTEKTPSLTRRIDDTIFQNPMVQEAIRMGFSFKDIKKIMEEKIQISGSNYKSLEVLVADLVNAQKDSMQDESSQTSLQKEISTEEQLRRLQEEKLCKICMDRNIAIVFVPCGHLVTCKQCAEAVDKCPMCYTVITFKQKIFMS
# Chain of UniProt P35612 (P35612 whole entry, looked up): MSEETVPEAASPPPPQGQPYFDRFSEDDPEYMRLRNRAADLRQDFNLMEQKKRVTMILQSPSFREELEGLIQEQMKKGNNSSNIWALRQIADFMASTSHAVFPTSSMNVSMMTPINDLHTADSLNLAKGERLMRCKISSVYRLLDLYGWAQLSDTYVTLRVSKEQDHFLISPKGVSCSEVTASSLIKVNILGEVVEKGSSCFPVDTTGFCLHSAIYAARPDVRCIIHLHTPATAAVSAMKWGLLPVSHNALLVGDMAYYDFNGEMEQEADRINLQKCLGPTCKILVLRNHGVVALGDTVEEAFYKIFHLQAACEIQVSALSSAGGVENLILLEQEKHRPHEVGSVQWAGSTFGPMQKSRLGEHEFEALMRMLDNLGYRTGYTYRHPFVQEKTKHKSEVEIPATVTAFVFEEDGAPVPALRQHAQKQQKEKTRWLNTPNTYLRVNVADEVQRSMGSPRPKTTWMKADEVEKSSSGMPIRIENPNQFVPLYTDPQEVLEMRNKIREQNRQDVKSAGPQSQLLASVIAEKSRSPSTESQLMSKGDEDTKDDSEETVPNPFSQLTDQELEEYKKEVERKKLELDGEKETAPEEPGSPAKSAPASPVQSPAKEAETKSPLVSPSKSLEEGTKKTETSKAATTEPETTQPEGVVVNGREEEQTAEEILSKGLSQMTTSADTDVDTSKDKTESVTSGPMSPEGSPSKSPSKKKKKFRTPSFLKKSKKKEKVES
# Chain of UniProt O96019 (O96019 whole entry, looked up): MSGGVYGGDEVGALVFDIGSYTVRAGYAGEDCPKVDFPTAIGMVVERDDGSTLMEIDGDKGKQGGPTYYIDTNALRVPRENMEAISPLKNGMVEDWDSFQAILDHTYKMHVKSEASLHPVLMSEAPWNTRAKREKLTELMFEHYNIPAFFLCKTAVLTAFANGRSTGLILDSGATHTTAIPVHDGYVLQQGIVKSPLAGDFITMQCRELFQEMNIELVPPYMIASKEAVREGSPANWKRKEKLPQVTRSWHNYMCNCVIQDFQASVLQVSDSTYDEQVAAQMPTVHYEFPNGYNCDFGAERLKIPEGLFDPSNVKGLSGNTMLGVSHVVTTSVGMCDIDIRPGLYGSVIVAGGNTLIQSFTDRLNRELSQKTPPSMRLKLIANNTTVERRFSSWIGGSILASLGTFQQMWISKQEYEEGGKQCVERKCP
# Chain of UniProt Q8NAF0 (Q8NAF0 whole entry, looked up): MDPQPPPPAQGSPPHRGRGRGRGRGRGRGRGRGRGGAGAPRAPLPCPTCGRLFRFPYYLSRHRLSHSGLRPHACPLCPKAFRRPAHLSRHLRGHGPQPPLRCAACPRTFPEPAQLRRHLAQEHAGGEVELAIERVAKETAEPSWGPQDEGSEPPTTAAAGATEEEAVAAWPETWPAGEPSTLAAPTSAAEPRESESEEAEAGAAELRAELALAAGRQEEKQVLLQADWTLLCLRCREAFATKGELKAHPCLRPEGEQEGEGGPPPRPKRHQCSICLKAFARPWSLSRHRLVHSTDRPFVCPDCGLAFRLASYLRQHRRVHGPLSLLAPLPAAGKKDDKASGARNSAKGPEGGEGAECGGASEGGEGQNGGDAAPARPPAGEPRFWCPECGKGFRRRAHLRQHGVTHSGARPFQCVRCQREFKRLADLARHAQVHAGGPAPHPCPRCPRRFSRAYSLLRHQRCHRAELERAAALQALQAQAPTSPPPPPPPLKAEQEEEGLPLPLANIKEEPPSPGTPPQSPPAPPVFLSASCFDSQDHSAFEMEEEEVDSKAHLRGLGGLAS
# Chain of UniProt Q8N302 (Q8N302 whole entry, looked up): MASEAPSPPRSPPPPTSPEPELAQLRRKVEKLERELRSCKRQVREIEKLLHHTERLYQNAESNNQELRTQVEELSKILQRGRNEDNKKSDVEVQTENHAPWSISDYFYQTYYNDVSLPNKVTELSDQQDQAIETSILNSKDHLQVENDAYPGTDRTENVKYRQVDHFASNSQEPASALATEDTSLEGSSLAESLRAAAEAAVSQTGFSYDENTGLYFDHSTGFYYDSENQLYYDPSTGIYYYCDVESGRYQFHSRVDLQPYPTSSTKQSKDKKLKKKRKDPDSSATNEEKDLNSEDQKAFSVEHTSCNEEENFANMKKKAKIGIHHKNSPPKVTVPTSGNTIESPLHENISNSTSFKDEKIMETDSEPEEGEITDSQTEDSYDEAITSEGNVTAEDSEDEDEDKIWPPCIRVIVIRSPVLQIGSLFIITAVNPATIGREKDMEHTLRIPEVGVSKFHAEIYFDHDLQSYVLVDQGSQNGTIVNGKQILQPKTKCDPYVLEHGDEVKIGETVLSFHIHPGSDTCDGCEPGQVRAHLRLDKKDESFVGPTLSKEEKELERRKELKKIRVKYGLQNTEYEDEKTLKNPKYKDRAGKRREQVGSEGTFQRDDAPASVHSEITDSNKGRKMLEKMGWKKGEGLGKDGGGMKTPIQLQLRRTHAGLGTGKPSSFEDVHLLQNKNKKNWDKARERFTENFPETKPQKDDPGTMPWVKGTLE
# Chain of UniProt Q9NUD5 (Q9NUD5 whole entry, looked up): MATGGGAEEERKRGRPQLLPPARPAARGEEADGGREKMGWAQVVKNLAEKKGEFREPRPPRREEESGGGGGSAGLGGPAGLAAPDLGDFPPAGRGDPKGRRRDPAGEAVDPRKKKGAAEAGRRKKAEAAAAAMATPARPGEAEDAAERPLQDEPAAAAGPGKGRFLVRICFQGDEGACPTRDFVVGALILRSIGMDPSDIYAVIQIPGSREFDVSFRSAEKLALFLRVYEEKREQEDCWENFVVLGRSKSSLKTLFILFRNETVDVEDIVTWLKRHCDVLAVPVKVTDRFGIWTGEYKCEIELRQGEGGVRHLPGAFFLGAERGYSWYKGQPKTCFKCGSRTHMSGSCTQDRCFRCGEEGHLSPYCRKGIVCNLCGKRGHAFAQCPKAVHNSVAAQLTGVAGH
# Chain of UniProt Q7Z2W4 (Q7Z2W4 whole entry, looked up): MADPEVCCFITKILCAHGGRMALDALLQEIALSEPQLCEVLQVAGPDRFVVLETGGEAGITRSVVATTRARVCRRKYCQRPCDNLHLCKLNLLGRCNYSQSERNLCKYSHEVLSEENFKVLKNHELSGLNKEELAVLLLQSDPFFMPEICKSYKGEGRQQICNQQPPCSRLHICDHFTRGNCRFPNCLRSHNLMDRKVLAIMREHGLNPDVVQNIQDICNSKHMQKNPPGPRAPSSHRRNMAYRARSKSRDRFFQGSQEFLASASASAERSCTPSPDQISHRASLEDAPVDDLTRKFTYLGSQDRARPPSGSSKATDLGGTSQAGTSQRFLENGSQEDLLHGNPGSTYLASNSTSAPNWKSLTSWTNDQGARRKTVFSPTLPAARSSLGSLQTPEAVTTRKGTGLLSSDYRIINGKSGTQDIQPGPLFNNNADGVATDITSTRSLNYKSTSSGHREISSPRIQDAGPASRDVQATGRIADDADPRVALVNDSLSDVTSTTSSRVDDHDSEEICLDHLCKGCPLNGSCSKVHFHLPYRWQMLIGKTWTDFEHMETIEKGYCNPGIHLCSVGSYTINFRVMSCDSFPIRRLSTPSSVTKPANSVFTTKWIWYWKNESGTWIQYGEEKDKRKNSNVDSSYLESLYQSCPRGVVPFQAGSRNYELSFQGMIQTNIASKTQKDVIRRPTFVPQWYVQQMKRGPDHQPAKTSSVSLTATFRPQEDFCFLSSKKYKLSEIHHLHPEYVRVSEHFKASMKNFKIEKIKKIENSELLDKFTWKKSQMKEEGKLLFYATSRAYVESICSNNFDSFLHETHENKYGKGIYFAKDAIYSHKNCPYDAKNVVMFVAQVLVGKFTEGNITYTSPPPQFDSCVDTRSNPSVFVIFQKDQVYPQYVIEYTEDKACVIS
# Chain of UniProt Q9Y2Z4 (Q9Y2Z4 whole entry, looked up): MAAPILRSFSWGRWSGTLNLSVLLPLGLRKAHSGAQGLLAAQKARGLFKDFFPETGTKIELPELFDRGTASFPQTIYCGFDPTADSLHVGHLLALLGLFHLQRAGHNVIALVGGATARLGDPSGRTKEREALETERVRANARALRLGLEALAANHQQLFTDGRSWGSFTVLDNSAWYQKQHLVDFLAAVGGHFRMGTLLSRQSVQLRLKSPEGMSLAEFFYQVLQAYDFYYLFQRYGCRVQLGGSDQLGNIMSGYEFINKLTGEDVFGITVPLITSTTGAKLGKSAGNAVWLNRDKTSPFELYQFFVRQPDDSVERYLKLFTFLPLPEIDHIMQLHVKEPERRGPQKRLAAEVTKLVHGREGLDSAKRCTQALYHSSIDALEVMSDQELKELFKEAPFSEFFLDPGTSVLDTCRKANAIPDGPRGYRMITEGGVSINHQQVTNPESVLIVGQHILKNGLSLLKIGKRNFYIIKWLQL
# Chain of UniProt Q8IVQ6 (Q8IVQ6 whole entry, looked up): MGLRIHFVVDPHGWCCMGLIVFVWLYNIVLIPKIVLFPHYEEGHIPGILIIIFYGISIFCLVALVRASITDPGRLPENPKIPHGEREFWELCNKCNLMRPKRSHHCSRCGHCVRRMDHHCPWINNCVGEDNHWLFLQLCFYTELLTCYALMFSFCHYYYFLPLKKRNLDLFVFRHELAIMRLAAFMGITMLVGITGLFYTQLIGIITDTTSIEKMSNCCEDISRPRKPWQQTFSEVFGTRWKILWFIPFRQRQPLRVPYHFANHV
row,Target,probe-labelled cysteine peptide fold change
1,ADK_P55263_160_SLIANLAAANCYKK (UniProt P55263),-0.669
2,AARS_P49588_184+187_DNFWEMGDTGPCGPCSEIHYDR (UniProt P49588),0.105
3,AAAS_Q9NRG9_335_CQTGCWSPDGSR (UniProt Q9NRG9),0.605
4,ADD2_P35612_224_CIIHLHTPATAAVSAMK (UniProt P35612),-0.0204
5,ACTL6A_O96019_152_LTELMFEHYNIPAFFLCK (UniProt O96019),-0.0461
6,ADAM15_Q13444_409_ALLDGMGSCLFER (UniProt Q13444),-0.145
7,ACTN4_O43707_879_RELPPDQAEYCIAR (UniProt O43707),0.0491
8,ACADVL_P49748_237_TSAVPSPCGK (UniProt P49748),-0.126
9,AGGF1_Q8N302_494_CDPYVLEHGDEVK (UniProt Q8N302),0.0808
10,A6NIZ1_A6NIZ1_118_VKDTDDVPMILVGNKCDLEDER<|>RAP1B_P61224_118_VKDTDDVPMILVGNKCDLEDER (UniProt P61224+A6NIZ1),-0.583
11,ACADS_P16219_109_GCASTGVIMSVNNSLYLGPILK (UniProt P16219),0.201

# Same assay, conditions: 50 µM; THP-1; incubation time: 4 h
row,Target,probe-labelled cysteine peptide fold change
1,ADK_P55263_160_SLIANLAAANCYKK (UniProt P55263),-0.408
2,AARS_P49588_184+187_DNFWEMGDTGPCGPCSEIHYDR (UniProt P49588),-0.0756
3,AAAS_Q9NRG9_335_CQTGCWSPDGSR (UniProt Q9NRG9),-0.129
4,ADD2_P35612_224_CIIHLHTPATAAVSAMK (UniProt P35612),-0.168
5,ACTL6A_O96019_152_LTELMFEHYNIPAFFLCK (UniProt O96019),0.0154
6,ADAM15_Q13444_409_ALLDGMGSCLFER (UniProt Q13444),0.146
7,ACTN4_O43707_879_RELPPDQAEYCIAR (UniProt O43707),0.0892
8,ACADVL_P49748_237_TSAVPSPCGK (UniProt P49748),-0.057
9,AGGF1_Q8N302_494_CDPYVLEHGDEVK (UniProt Q8N302),0.0697
10,A6NIZ1_A6NIZ1_118_VKDTDDVPMILVGNKCDLEDER<|>RAP1B_P61224_118_VKDTDDVPMILVGNKCDLEDER (UniProt P61224+A6NIZ1),-0.426
11,ACADS_P16219_109_GCASTGVIMSVNNSLYLGPILK (UniProt P16219),0.216

# Compound: Cc1cc(ccc1-c1ccccc1)C(=O)N1CCCN(CC1)C(=O)CCl [compound 10]
# Experiment: as above
# Settings: 10 µM; THP-1; incubation time: 4 h
row,Target,probe-labelled cysteine peptide fold change
1,WDR81_Q562E7_215_GSPACPSLLR (UniProt Q562E7),-0.185
2,WDR82_Q6UXN9_195_TCEWTGLK (UniProt Q6UXN9),-0.0459
3,ZNF562_Q6V9R5_17_EPICPFEEK<|>ZNF561_Q8N587_17_EPICPFEEK (UniProt Q8N587+Q6V9R5),-0.186
4,XIAP_P98170_213_NWEPCDR (UniProt P98170),-0.0911
5,ZNF579_Q8NAF0_77_LSHSGLRPHACPLCPK (UniProt Q8NAF0),0.112
6,YARS2_Q9Y2Z4_413_EAPFSEFFLDPGTSVLDTCRK (UniProt Q9Y2Z4),-0.161
7,ZNF592_Q92610_592_IHVPASGYCCLECGDAFALEK (UniProt Q92610),-0.0351
8,ZC3H11A_O75152_588_SVLTPLRGDVASCNTQVAEK (UniProt O75152),-0.0147
9,XRN2_Q9H0D6_715_HHPLHDFILELYQTGSTEPVEVPPELCHGIQGK (UniProt Q9H0D6),-0.0366
10,ZNF76_P36508_292_THTGERPYTCPEPHCGR (UniProt P36508),0.0197
11,ZC3HAV1_Q7Z2W4_168_QQICNQQPPCSR (UniProt Q7Z2W4),0.0782
12,ZDHHC21_Q8IVQ6_112_CGHCVR (UniProt Q8IVQ6),0.0718
13,XPO1_O14980_528_DLLGLCEQKR (UniProt O14980),-0.248
14,ZNF638_Q14966_688_EQSLHYGSVLLITELPEDGCTEEDVR (UniProt Q14966),0.0192
15,XPO6_Q96QU8_324_NCVPMEFEEYLLR (UniProt Q96QU8),-0.0141
16,YTHDC2_Q9H6S0_788_LLAPVNCPIADFLMK (UniProt Q9H6S0),-0.0326
17,YEATS2_Q9ULM3_565_QEDSLFASMPPLCPIGSHPK (UniProt Q9ULM3),-0.301
18,ZER1_Q7Z7L7_337_RPLQFLGLFENSLCR (UniProt Q7Z7L7),-0.124
19,ZCCHC3_Q9NUD5_385_GHAFAQCPK (UniProt Q9NUD5),0.0381
20,YWHAZ_P63104_94_DICNDVLSLLEK (UniProt P63104),0.233

# Same assay, conditions: 50 µM; THP-1; incubation time: 4 h
row,Target,probe-labelled cysteine peptide fold change
1,WDR81_Q562E7_215_GSPACPSLLR (UniProt Q562E7),-0.529
2,WDR82_Q6UXN9_195_TCEWTGLK (UniProt Q6UXN9),0.418
3,ZNF562_Q6V9R5_17_EPICPFEEK<|>ZNF561_Q8N587_17_EPICPFEEK (UniProt Q8N587+Q6V9R5),-1.08
4,XIAP_P98170_213_NWEPCDR (UniProt P98170),-0.654
5,ZNF579_Q8NAF0_77_LSHSGLRPHACPLCPK (UniProt Q8NAF0),-0.0195
6,YARS2_Q9Y2Z4_413_EAPFSEFFLDPGTSVLDTCRK (UniProt Q9Y2Z4),-0.368
7,ZNF592_Q92610_592_IHVPASGYCCLECGDAFALEK (UniProt Q92610),-0.192
8,ZC3H11A_O75152_588_SVLTPLRGDVASCNTQVAEK (UniProt O75152),0.00571
9,XRN2_Q9H0D6_715_HHPLHDFILELYQTGSTEPVEVPPELCHGIQGK (UniProt Q9H0D6),0.0175
10,ZNF76_P36508_292_THTGERPYTCPEPHCGR (UniProt P36508),-0.0549
11,ZC3HAV1_Q7Z2W4_168_QQICNQQPPCSR (UniProt Q7Z2W4),-0.158
12,ZDHHC21_Q8IVQ6_112_CGHCVR (UniProt Q8IVQ6),-0.0337
13,XPO1_O14980_528_DLLGLCEQKR (UniProt O14980),-1.11
14,ZNF638_Q14966_688_EQSLHYGSVLLITELPEDGCTEEDVR (UniProt Q14966),0.11
15,XPO6_Q96QU8_324_NCVPMEFEEYLLR (UniProt Q96QU8),0.145
16,YTHDC2_Q9H6S0_788_LLAPVNCPIADFLMK (UniProt Q9H6S0),-0.072
17,YEATS2_Q9ULM3_565_QEDSLFASMPPLCPIGSHPK (UniProt Q9ULM3),-0.418
18,ZER1_Q7Z7L7_337_RPLQFLGLFENSLCR (UniProt Q7Z7L7),-0.0583
19,ZCCHC3_Q9NUD5_385_GHAFAQCPK (UniProt Q9NUD5),-0.0115
20,YWHAZ_P63104_94_DICNDVLSLLEK (UniProt P63104),0.309
